Compound activity: PubChem, National Center for Advancing Translational Sciences (NCATS)
Cruzain inh noDet: qHTS Assay for Promiscuous and Specific Inhibitors of Cruzain (without detergent); 2.3% of 200,000 active; Potency, µM, for inactives: max response, negative = inhibition, usual class: inhibitors; purified cruzain, Z-FR-AMC fluorescence, no detergent;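 also: plate controls were enzyme without inhibitor for no effect and buffer without enzyme for full effect; nearly all actives have a fitted effect of over 40% in size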
Target sequence (P25779 123-467 limits assumed): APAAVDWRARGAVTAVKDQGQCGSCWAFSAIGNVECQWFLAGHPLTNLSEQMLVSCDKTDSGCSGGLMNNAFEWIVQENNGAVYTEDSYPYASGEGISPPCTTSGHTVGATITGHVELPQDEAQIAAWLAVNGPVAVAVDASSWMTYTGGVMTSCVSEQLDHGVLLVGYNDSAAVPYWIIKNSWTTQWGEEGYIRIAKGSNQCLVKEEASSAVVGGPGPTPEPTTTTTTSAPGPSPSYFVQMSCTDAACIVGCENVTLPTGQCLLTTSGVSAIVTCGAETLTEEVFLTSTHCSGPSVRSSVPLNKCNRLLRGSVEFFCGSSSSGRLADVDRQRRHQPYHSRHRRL
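Purified cruzain at 1.5 nM, pre-incubated 15 min with compound at room temperature in 100 mM sodium acetate pH 5.5, 5 mM DTT, 0.00005% Triton X-100. Reaction started with 2 uM Z-FR-AMC; AMC fluorescence increase over 60 s gives rate.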
Cruzain inh Det: qHTS Assay for Promiscuous and Specific Inhibitors of Cruzain (with detergent); Cruzipain (Trypanosoma cruzi), P25779; purified cruzain, Z-FR-AMC fluorescence, 0.01% Triton; Potency, µM, inactives show max response, negative = inhibition, most hits filed as inhibitors; 0.43% of 200,000 active; AID 1478, 2009;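 also: plate controls were neutral wells for no effect and buffer without enzyme for full effect; nearly all actives have a fitted effect of over 40% in size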
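Steps: dispense cruzain (1.5 nM final) in acetate buffer pH 5.5 with DTT and 0.01% Triton X-100; pin-transfer compounds; incubate 15 min RT; add Z-FR-AMC (2 uM final); read fluorescence every 30 s, using the 60 s intensity change.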
Numbers without * were called inactive; ? = inconclusive. Sampled rows, rich in hits. Any-hit rate of the full collection: about 2.6%. Calls follow the shape of the dose curve; as a rule, active = well fitted curve in the direction sought with a large enough effect; inconclusive = small, poorly fitted or top-dose-only effect, or another doubt; inactive = no such curve, though single readings can be large; an effect the other way counts as inactive or inconclusive. Potency is read from the fitted curve at half-maximal effect.

SMILES	Cruzain inh noDet	Cruzain inh Det
C=CCN(CC=C)S(=O)(=O)c1ccc(NC(=S)NC(=O)/C=C/c2ccc(C)cc2)cc1	25µM*	-1%
O=C(O)c1ccc2c(c1)N(Cc1ccc(F)cc1Cl)C(=O)c1ccccc1S2	?	-1%
C=CCN(CC=C)S(=O)(=O)c1ccc(NC(=S)NC(=O)/C=C/c2cccc3ccccc23)cc1	4µM*	3%
CCC(=O)Nc1cc(C)c(O)c(-c2nc3ncccc3o2)c1	13%	-1%
CC(=O)c1cccc(NC(=O)C(OC(=O)/C=C/c2ccc3c(c2)OCO3)c2ccccc2)c1 (configuration not stated)	10µM*	2%
Cc1ccc(C(=O)Nc2ccc(N3CCN(S(C)(=O)=O)CC3)cc2)cc1	16µM*	5%
CC1CCN(S(=O)(=O)c2ccc(NC(=O)N3c4ccccc4Sc4ccccc43)cc2)CC1	13µM*	-1%
COc1cc2c(cc1OC)C(c1ccc(Cl)cc1)N(c1ccc(C)c(F)c1)C(=O)C2 (configuration not stated)	?	-11%
CCc1nnc(NS(=O)(=O)c2ccc(NC(=S)NC(=O)/C=C/c3ccc(OC)cc3)cc2)s1	-17%	22µM*
COc1ccc(-c2cc(C(=O)Nc3ccc(C)cc3)no2)cc1	20µM*	1%
Cc1ccc(/C=N/NC(=O)c2cccc([N+](=O)[O-])c2)o1	2%	-5%
O=S(=O)(NCCc1nnc2ccc(SCc3ccccc3Cl)nn12)c1ccccc1	?	-8%
Cc1cccc(NC(=O)CN2C(=O)c3cccc4cccc2c34)c1C	5%	-1%
Oc1ccc2ccccc2c1/C=C\c1ccc2c(Br)cc(Br)c(O)c2n1	3.2µM*	1%
O=C(N/N=C/c1cn(CCOc2ccccc2)c2ccccc12)c1ccncc1	?	-10%
CCN(CC)c1ccc(N2C(=O)/C(=C\c3cccs3)SC2=S)cc1	25µM*	-3%
CCCCn1c(CCNC(=O)c2cccs2)nc2ccccc21	10µM*	-16%
O=C(Cc1ccc(Cl)cc1)Nc1ccc(NC(=O)c2ccccc2)cc1	25µM*	1%
COc1ccccc1NC(=O)CCn1cnc2ccccc2c1=O	-15%	-1%
N#C/C(=C\c1ccc(OC(=O)c2ccc(Br)s2)cc1)c1nc2ccccc2[nH]1	5µM*	-4%
CN(C)S(=O)(=O)c1cccc(NC(=O)COC(=O)c2ccc(Br)o2)c1	1%	-2%
COC(=O)CN=C1OC(=O)N2C(=O)C3=C4C(C[C@H]5C(=O)N(c6ccccc6)C(=O)[C@H]5[C@H]4[C@@]12Cc1ccccc1)[C@H]1C(=O)N(c2ccccc2)C(=O)[C@H]1[C@H]3C (some centres not stated)	1%	-2%
Cc1ccc(C)c(NC(=O)N2CCC(N3CCN(Cc4ccc(F)cc4)C(=O)C3=O)CC2)c1	10%	5%
O=C(/C=C/Nc1ccccc1F)c1ccc(Br)cc1	?	-3%
CCn1cnc2c(Nc3cccc(Cl)c3)nc(N[C@@H]3CCCC[C@@H]3N)nc21	9%	-4%
SMILES	Cruzain inh noDet	Cruzain inh Det
CCOC(=O)c1oc2ccccc2c1NC(=O)COc1ccc(F)cc1	13µM*	25%
Cc1ccccc1N1C(=O)CC(Sc2nnc(-c3ccccc3)o2)C1=O (configuration not stated)	3%	-3%
CCNc1ccc(C(=O)OCC(=O)NCc2ccc(C)cc2)cc1[N+](=O)[O-]	2%	-4%
Fc1ccc(-n2cc(-c3ccccc3)c3c(NC4CCCCC4)ncnc32)cc1	-17%	1%
O=C(O)C(Cc1cccs1)C(=O)O	0%	5%
Cc1ccccc1CNC(=O)Cn1c(=O)c2cccn2c2cccnc21	19%	-7%
Cc1ccccc1Cn1cc(S(=O)(=O)c2ccc(Cl)cc2)c(=O)c2cc3c(cc21)OCO3	2%	-2%
COc1ccc(-n2nc3cc(C)c(NC(=S)NC(=O)c4ccccc4C)cc3n2)cc1	13µM*	-3%
CC(Oc1ccc(F)cc1)C(=O)N1CCC(c2nc3ccccc3s2)CC1 (configuration not stated)	?	-12%
COc1ccc(-c2noc(CSc3nnc(Cc4ccccc4)n3-c3ccccc3)n2)cc1OC	8%	-2%
COc1ccc(C(=O)Nc2nc(-c3ccc([N+](=O)[O-])cc3)c(-c3ccc(OC)cc3)s2)cc1	10µM*	2%
Cc1cccc(C)c1NC(=O)c1nc(S(C)(=O)=O)ncc1N(Cc1ccc(F)cc1)Cc1ccco1	-6%	-5%
Cc1ccc(N2CCN(C(=O)c3cnn(-c4ccc(C)c(C)c4)c3C3CCNCC3)CC2)c(C)c1	-11%	-2%
COc1ccc(CCNc2nc3ccccc3n3nnnc23)cc1OC	0%	0%
Nc1ccc2nc(-c3cc(Cl)c(N)c(Cl)c3)[nH]c2c1	16µM*	?
CSCCC(NC=O)C(=O)NC(CC(C)C)C(=O)NC(Cc1ccccc1)C(=O)O (configuration not stated)	5%	5%
O=C(CN1CCOCC1)Nc1nc(-c2ccc3c(c2)CCN3S(=O)(=O)c2ccccc2)cs1	?	-1%
CCS(=O)(=O)N1CCc2cc(C(=O)N3CCN(c4ccccc4)CC3)ccc21	1%	-5%
COc1cccc(-c2nn(-c3ccccc3)cc2/C=C\C(=O)c2cccs2)c1	13µM*	3%
COc1cccc2c1C(=O)c1c(O)c3c(c(O)c1C2=O)C[C@@](O)(C(=O)CO)C[C@@H]3OC1C[C@@H](N)[C@H](O)[C@H](C)O1 (some centres not stated)	?	-6%
CCOCCCN1C(=O)CN(C2CCCCCC2)C(=O)C1c1ccc(OC(C)C)c(OC)c1 (configuration not stated)	?	0%
CCOC(=O)Nc1ccc2c(CN3C(=O)NC4(CCCC4)C3=O)cc(=O)oc2c1	-8%	-23%
Cc1ccc2c(c1)cc1c(=O)n(Cc3ccccc3Cl)nc(C)n12	-4%	-2%
CC1=C(C(=O)O)N2C(=O)[C@@H](NC(=O)[C@@H](N)c3ccccc3)[C@@H]2SC1	-2%	-4%
O=C(N/N=C\c1cn(-c2ccccc2)nc1-c1ccccc1)c1ccc2c(c1)OCO2	20µM*	0%
SMILES	Cruzain inh noDet	Cruzain inh Det
COc1ccc(C(=O)Nc2ccc(-c3nc4ncccc4o3)cc2C)cc1Br	-8%	-2%
CCOC(=O)C1CCN(C(c2ccc(C)cc2)c2sc3nc(-c4ccco4)nn3c2O)CC1 (configuration not stated)	?	-3%
CCOc1ccc(-c2nonc2NC(=O)c2oc3cc(C)ccc3c2C)cc1	-24%	-3%
O=C(CCCc1nc(-c2ccco2)no1)Nc1ccccc1[N+](=O)[O-]	-2%	-5%
CCOc1ccc(C2c3c(-c4ccc(C)cc4)n[nH]c3C(=O)N2c2ccc(Cl)cc2)cc1 (configuration not stated)	14%	-3%
COCCn1c(-c2ccco2)nc2nc3ccccc3nc21	8%	28µM*
COc1cccc(Cn2c(=O)c(-c3ccc(Cl)cc3)nc3cnc(OC)nc32)c1	-6%	3%
CCNc1cc(N2CCN(S(=O)(=O)c3ccc4c(c3)CCCC4)CC2)ccc1[N+](=O)[O-]	5µM*	-2%
CCOc1ccc(N2C(=O)CC(Sc3nc(-c4cccs4)cc(C(F)(F)F)c3C#N)C2=O)cc1 (configuration not stated)	13µM*	-20%
CCOc1ccccc1-c1nc(-c2ccc(NC(=O)Cc3ccccc3OC)cc2)no1	25µM*	4%
COc1ccc(Nc2cc(C(=O)NCCCN3CCN(c4ccc(OC)cc4)CC3)c3ccccc3n2)cc1	-6%	-27%
NS(=O)(=O)c1ccc(NS(=O)(=O)c2ccc(NC(=O)c3ccc(-c4ccccc4)cc3)cc2)cc1	13µM*	-25%
COc1ccccc1CNC(=O)CN1C(=O)CCn2nc(-c3ccccc3)cc21	3%	-1%
CCCCC/C=C\C=C\C(O)CCCCCCCC(=O)O (configuration not stated)	-17%	2%
